Biological target: Streptavidin (Streptomyces avidinii) (UniProt P22629)
Assay: compounds binding control protein streptavidin – biophysical, small-molecule microarray, 635/667 nm fluorescence, artefact control for SMM compound annotation, primary screen (AID 1147);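 further: signal reflects streptavidin binding to arrayed compounds as a control protein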
Details: higher = more signal

Chain of Streptavidin (Streptomyces avidinii) (P22629 whole entry, looked up): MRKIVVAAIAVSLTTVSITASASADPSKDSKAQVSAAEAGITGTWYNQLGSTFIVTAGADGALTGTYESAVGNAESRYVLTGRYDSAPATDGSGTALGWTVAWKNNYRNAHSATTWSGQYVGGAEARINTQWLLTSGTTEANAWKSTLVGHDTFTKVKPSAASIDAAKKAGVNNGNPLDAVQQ

SMILES	composite z-score
CCN1C(=O)[C@@H]2[C@H]3C(=CC[C@@H]2C1=O)C1(OCCCO1)[C@H]1O[C@H]1[C@H]3O	1.13
CCOC(=O)[C@H](Cc1ccccc1)NC(=O)CCC1CC(OC(=O)NCCc2ccc(F)cc2)CC2(CCCC(COC(=O)NCCc3ccccc3OC)O2)O1 (stereo partly specified)	0.536
CCOC(=O)NN=C1C[C@@H](O)[C@@H](O)[C@@H]2[C@@H]3C(=O)N(c4cccc(Oc5ccccc5)c4)C(=O)[C@@H]3CC[C@H]12	0.948
CCCCC#C[C@@H]1C=C[C@H](Oc2ccc(C(=O)OC)cc2)[C@@H](COC(=O)OCC)O1	0.25
CCCNC(=O)OC[C@H]1O[C@H](CCON=C(C)CCN2CCc3nc(CC)c(CC)cc3C2)C=C[C@@H]1Oc1ccc(OC)cc1	0.333
CCC1=NOC(CCC2CC(OC(=O)NCc3cccc4c3OCO4)CC3(CCCC(COC(=O)NCCc4ccccc4OC)O3)O2)C1 (stereo unspecified)	0.72
CO[C@@H]1COC(=O)CC=C[C@H](C)[C@H](OC)COC(=O)[C@H](C)NC(=O)CC=C[C@H]1C	-0.369
C#CCCCON=C1C[C@@H](O)[C@@H](O)[C@@H]2[C@@H]3C(=O)N(C(C)(C)C)C(=O)[C@@H]3CC[C@H]12	0.941
CCOC(=O)[C@H](Cc1ccccc1)NC(=O)CCC1CC(OC(=O)NCc2ccc3c(c2)OCO3)CC2(CCCC(COC(=O)NCCC(C)C)O2)O1 (stereo partly specified)	0.789
COC(=O)CC=C[C@@H](C)[C@@H](C=NO[C@H](C)c1cn([C@H](CO)Cc2ccccc2)nn1)NS(=O)(=O)c1ccc(C)cc1	0.912
CCN1C(=O)[C@H]2[C@H]3[C@H](O)[C@H](O)CC(=O)[C@@H]3CC[C@H]2C1=O	0.253
CCO[C@H](c1cc(OC)cc([N+](=O)[O-])c1OC)[C@H](C)C=CCC(=O)OC	0.0571
COC(=O)[C@H](C)NC(=O)CCC1CC(OC(=O)NCCc2ccc(F)cc2)CC2(CCCC(COC(=O)NCc3cccc(C(F)(F)F)c3)O2)O1 (stereo partly specified)	0.213
CCOC(=O)[C@H](CC(C)C)NC(=O)CCC1CC(OC(=O)NCc2ccc3c(c2)OCO3)CC2(CCCC(COC(=O)NCc3cccc(C(F)(F)F)c3)O2)O1 (stereo partly specified)	-0.113
COC(=O)[C@H](C)NC(=O)CCC1CC(OC(=O)NCc2ccc3c(c2)OCO3)CC2(CCCC(COC(=O)NCc3cccc(C(F)(F)F)c3)O2)O1 (stereo partly specified)	0.634
C[C@@H](c1ccccc1)N1C(=O)[C@H]2[C@H]3[C@H](O)[C@H](O)CC(=NO[C@@H]4O[C@H](CO)[C@@H](O)[C@H](O)[C@H]4O)[C@H]3CC[C@H]2C1=O	0.152
CCc1cc2c(nc1CC)CCN(CCC(C)=NO[C@H](C)c1cn([C@H](CO)Cc3ccccc3)nn1)C2	0.656
O=C1C[C@@H](O)[C@@H](O)[C@@H]2[C@@H]3C(=O)N(Cc4ccccc4)C(=O)[C@@H]3CC[C@@H]12	0.413

SMILES	composite z-score
COc1ccc(O[C@H]2C=C[C@@H](c3ccccc3)O[C@@H]2CON=CC[C@@H]2C=C[C@H](OC(C)=O)[C@@H](COC(C)=O)O2)cc1	3.65
Cc1ccc(S(=O)(=O)n2c3ccccc3c3nnc(C(=O)c4ccccc4)nc32)cc1	-0.237
CCCNC(=O)OC[C@H]1O[C@H](CCON=C(C)CCC(=O)OC[C@H]2O[C@H](c3ccccc3)C=C[C@@H]2Oc2ccc(OC)cc2)C=C[C@@H]1Oc1ccc(OC)cc1	0.728
COC(=O)CC=C[C@@H](C)[C@H](OCc1cccc(-c2ccccc2)c1)C1CCCCC1	1.85
O=C(NN=C1C[C@@H](O)[C@@H](O)[C@@H]2[C@@H]3C(=O)N(Cc4ccccc4)C(=O)[C@@H]3CC[C@@H]12)OCc1ccccc1	-0.418
COc1ccc(COC(=O)NN=C2C[C@@H](O)[C@@H](O)[C@@H]3[C@@H]4C(=O)N(Cc5ccccc5)C(=O)[C@@H]4CC[C@H]23)cc1	0.273
COc1ccc(O[C@H]2C=C[C@@H](c3ccccc3)O[C@@H]2CON=C(C)CCC(=O)OC[C@H]2O[C@H](c3ccccc3)C=C[C@@H]2Oc2ccc(OC)cc2)cc1	0.204
CCCNC(=O)OC[C@H]1O[C@H](CCON=Cc2ccc(C(=O)N3[C@H](c4ccc(C)cc4)[C@@H](C)CC[C@H]3C(=O)OC)cc2)C=C[C@@H]1Oc1ccc(OC)cc1	0.0335
CCOC(=O)CCN1C(=O)[C@H]2[C@H]3[C@H](O)[C@H](O)CC(=NNC(=O)OCc4ccccc4)[C@@H]3CC[C@H]2C1=O	0.551
C[C@@H](c1ccccc1)N1C(=O)[C@H]2[C@H]3[C@H](O)[C@H](O)CC(=NOCc4ccccc4)[C@H]3CC[C@H]2C1=O	0.587
COC(=O)CC=C[C@@H](C)[C@@H](C=NOC[C@@H](O)[C@H]1O[C@@H]2OC(C)(C)O[C@@H]2[C@H]1O)NS(=O)(=O)c1ccc(C)cc1	-0.0169
O=C(NN=C1C[C@@H](O)[C@@H](O)[C@@H]2[C@@H]3C(=O)N(C4CCCCC4)C(=O)[C@@H]3CC[C@H]12)OCc1ccccc1	0.0049
Cc1cc2c(nc1C)CCCCN2CC(C)ON=C[C@@H](C)[C@H](OCc1ccccc1)C(C)C (stereo partly specified)	-1.88
CCOC(=O)[C@H](CC(C)C)NC(=O)CCC1CC(OC(=O)NCc2cccc3ccccc23)CC2(CCCC(COC(=O)NCCC(C)C)O2)O1 (stereo partly specified)	-0.589
CC(C)CON=C1C[C@@H](O)[C@@H](O)[C@@H]2[C@@H]3C(=O)N(C[C@@H]4CCCO4)C(=O)[C@@H]3CC[C@@H]12	-0.265
C=CC[C@@H]1C=C[C@H](ON=C(C)CCC(=O)OC[C@H]2O[C@H](c3ccccc3)C=C[C@@H]2Oc2ccc(OC)cc2)[C@@H](CO)O1	-0.586
CO[C@@H]1COC(=O)CC=C[C@@H](C)[C@@H]2C=C[C@H](O)[C@@H](COC(=O)CC=C[C@H]1C)O2	-0.0274
COC(=O)[C@H](C)NC(=O)CCC1CC(OC(=O)NCc2cccc3ccccc23)CC2(CCCC(COC(=O)NCC(c3ccccc3)c3ccccc3)O2)O1 (stereo partly specified)	-0.244
